20 compounds from PubChem BioAssay (NCATS) can be followed below.

Where “and” joins values, the source holds several entries; their conditions need not be identical. Identical values can stand only once. Records with an inconclusive call do not appear. The source holds several records for some structures; these can differ, active in one and inactive in another. Calls of active or inactive are those of the source. Calls follow the shape of the dose curve; as a rule, active = well fitted curve in the direction sought with a large enough effect; inconclusive = small, poorly fitted or top-dose-only effect, or another doubt; inactive = no such curve, though single readings can be large; an effect the other way counts as inactive or inconclusive.

Experiment [1] addresses Glutathione peroxidase 1 (Homo sapiens) (UniProt P07203). The experiment can be described thus: Primary qHTS Assay for Inhibitors of Recombinant Selenoprotein Glutathione Peroxidase 1 (GPX1) (AID 1845191). Also: nearly all actives have a fitted effect of over 65% in size. Conditions: recombinant GPX1, GR-coupled NADPH fluorescence, 15 min; series mostly up to 48.8 µM. Put shortly: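 GR-coupled readout: NADPH consumption tracked by fluorescence, ex 340/em 450 nm, at t=0 and after 15 min at RT. Final mix 10 nM GPX1, 1 mM GSH, 0.5 mM CHP, 0.5 mM NADPH, 100 nM GR, 0.01% BSA, following 30 min enzyme–compound preincubation.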

In experiment [2] the target is Phospholipid hydroperoxide glutathione peroxidase GPX4 (Homo sapiens) (UniProt P36969). The experiment is described as follows: Primary qHTS Assay for Inhibitors of Recombinant Selenoprotein Glutathione Peroxidase 4 (GPX4) (AID 1845192). Also: nearly all actives have a fitted effect of over 65% in size. Also: potency is read from the fitted curve at half-maximal effect. Conditions: recombinant GPX4, GR-coupled NADPH fluorescence, 15 min; series mostly up to 50 µM. Put shortly:
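Steps: GPX4 plus compound, 30 min RT; add GR/GSH/NADPH master mix; start with cumene hydroperoxide; read 340/450 nm fluorescence at 0 and 15 min. Finals were 200 nM GPX4, 1 mM GSH, 0.5 mM CHP, 0.5 mM NADPH, 100 nM GR.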

For experiment [3], the target named is Luciferin 4-monooxygenase (Photinus pyralis) (UniProt P08659). The experiment is described as follows: Primary firefly luciferase (FLuc) qHTS assay for identification of artifact compounds. (AID 1845220). Also: nearly all actives have a fitted effect of over 60% in size. Conditions: purified firefly luciferase, luminescence, 5 min; series mostly up to 54.1 µM. Summed up: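 D-luciferin and ATP (10 uM each, final) in Tris acetate buffer pH 7.6 were incubated with compounds for 15 min at room temperature. The reaction was started with 10 nM Photinus pyralis luciferase and luminescence read after 5 min. Percent inhibition was fitted to a 4-parameter Hill equation.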

Experiment [4] in a line: Primary fluorescence-based thiol-reactive (MSTI) qHTS assay for identification of artifact compounds. (AID 1845221).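 Also: thiol-reactive compounds lower the probe fluorescence signal; nearly all actives have a fitted effect of over 65% in size.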 Conditions: MSTI thiol-reactivity probe, 1 h; series mostly up to 53.8 µM. Put shortly: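 qHTS titration of compound; 4 uM MSTI, PBS pH 7.4, 2% DMSO; 1 h RT, dark; fluorescence 525/598 nm; normalized to Acetyl-MSTI and MSTI; 4-parameter Hill fit.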
In experiment [5] the test system is Nanoluciferase (engineered Oplophorus gracilirostris luciferase). The experiment is described as follows: Primary Nanoluciferase (NLuc) qHTS assay for identification of artifact compounds. (AID 1845222). Conditions: NLuc-conditioned medium, Nano-Glo luminescence, 5 min; series mostly up to 54.1 µM. Put shortly:
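Diluted conditioned medium from NLuc-expressing S16 cells treated with compounds for 15 min at room temperature, then Nano-Glo substrate added; luminescence read after 5 min. Percent inhibition versus no-enzyme and DMSO controls fitted to 4-parameter Hill equation.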

A short description of experiment [6]: Primary redox qHTS assay for identification of artifact compounds. (AID 1845223). Conditions: Amplex Red/HRP redox cycling with DTT, fluorescence; series mostly up to 53.8 µM. Summed up:
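Redox-cycling detection via DTT (250 uM final) oxidation coupled to Amplex Red (25 uM)/HRP (250 mU/mL) in HBSS. 15 min preincubation plus 30 min after DTT, room temperature. Ex/Em 525/598 nm; 4-parameter Hill fit against DMSO and 10 uM DA3003.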

Sequence of Glutathione peroxidase 1 (Homo sapiens) (P07203 whole entry, looked up): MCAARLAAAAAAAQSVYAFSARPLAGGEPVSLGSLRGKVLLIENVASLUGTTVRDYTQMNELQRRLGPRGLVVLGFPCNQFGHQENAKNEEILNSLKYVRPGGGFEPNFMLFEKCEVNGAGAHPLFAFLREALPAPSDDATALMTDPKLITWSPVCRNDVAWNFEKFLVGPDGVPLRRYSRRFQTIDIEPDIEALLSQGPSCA
Sequence of Phospholipid hydroperoxide glutathione peroxidase GPX4 (Homo sapiens) (P36969 whole entry, looked up): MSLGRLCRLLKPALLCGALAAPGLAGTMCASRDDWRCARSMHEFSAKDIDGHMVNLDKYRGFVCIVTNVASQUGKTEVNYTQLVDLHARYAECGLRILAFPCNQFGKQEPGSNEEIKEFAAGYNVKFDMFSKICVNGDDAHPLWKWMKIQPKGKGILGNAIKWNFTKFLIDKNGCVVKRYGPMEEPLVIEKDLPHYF

As for `COC(=O)/C=C/C=C/C(=O)OC1C=C2COC(=O)C2(O)C2(C)CCCC(C)(C)C12` (stereo not given), the Potency entry in experiment [1], in experiment [2], in experiment [3], in experiment [4], in experiment [5] and in experiment [6] was “inactive” each time.

Take `C/C=C(/C)C(=O)OC1C=C2C3C(C)C(C)C(OC(=O)C(C)C(C)O)CC3(C)CCC2(C)C2(C)CC(OC(C)=O)C3C(C)(C)C(O)C(=O)CC3(C)C12` (stereo not given): the Potency entry in experiment [1], in experiment [2], in experiment [3], in experiment [4], in experiment [5] and in experiment [6] was “inactive” each time.

As to `CC1=CC2/C=C(\C)CCC(O)C/C=C/C(=O)OC23C(=O)NC(CC(C)C)C3C1C` (stereo not given), the Potency entry in experiment [1], in experiment [2], in experiment [3], in experiment [4], in experiment [5] and in experiment [6] was “inactive” in each case.

Consider `CCOC(=O)c1ccc(OCCC2CCN(c3ccc(C)nn3)CC2)cc1`, for which the Potency entry in experiment [1], in experiment [2], in experiment [3], in experiment [4], in experiment [5] and in experiment [6] was “inactive” each time.

With `CCCc1cc(C)n(C)c(=O)c1CN(C)C(=O)c1cc(-c2ccc(N3CCN(C(C)C)CC3)nc2)cc2c1cnn2C(C)C`, the Potency result in experiment [1], in experiment [2], in experiment [3], in experiment [4], in experiment [5] and in experiment [6] was “inactive” each time.

With `CCCC(CCC)C(=O)NCc1ccc2c(cnn2-c2ccccc2OC)c1`, the Potency entry in experiment [1], in experiment [2], in experiment [3], in experiment [4], in experiment [5] and in experiment [6] was “inactive” in each case.

As for `COc1ccc(Sc2ccc(NC(=O)c3ccccc3Cl)cc2C#N)cc1`, the Potency result in experiment [1], in experiment [2], in experiment [3], in experiment [4], in experiment [5] and in experiment [6] was “inactive” throughout.

Turning to `NS(=O)(=O)Nc1ncnc(OCCOc2ncc(Br)cn2)c1-c1ccc(Br)cc1`, the Potency result in experiment [1], in experiment [2], in experiment [3], in experiment [4], in experiment [5] and in experiment [6] was “inactive” throughout.

As to `Oc1cccc(C2NC(=S)Nc3cccc(F)c32)c1` (stereo not given), the Potency result in experiment [1], in experiment [2], in experiment [3], in experiment [4], in experiment [5] and in experiment [6] was “inactive” throughout.

With `O=C(N[C@H](Cc1cscn1)C(=O)N[C@@H](CC1CCCCC1)[C@@H](O)[C@@H](O)C1CC1)c1nc2ccccc2[nH]1`, the Potency entry in experiment [1], in experiment [2], in experiment [3], in experiment [4], in experiment [5] and in experiment [6] was “inactive” in each case.

Turning to `COc1ccc([C@H]2Cc3cccc(O)c3C(=O)O2)cc1OC`, the Potency result in experiment [1], in experiment [2], in experiment [3], in experiment [4], in experiment [5] and in experiment [6] was “inactive” each time.

Turning to `O=C(/C=C/c1ccccc1O)O[C@@H]1O[C@H](CO)[C@@H](O)[C@H](O)[C@H]1O`, the Potency entry in experiment [1], in experiment [2], in experiment [3], in experiment [4], in experiment [5] and in experiment [6] was “inactive” each time.

As for `COc1ccc(C2(N(C)C(=O)c3ccc(NC(=O)c4ccco4)cc3)CCOCC2)cc1`, the Potency result in experiment [1], in experiment [2], in experiment [3], in experiment [4], in experiment [5] and in experiment [6] was “inactive” in each case.

`CC1=C(C(=O)Nc2cc(Cl)ccc2Cl)C(c2ccco2)C2=C(CCCC2=O)N1` (stereo not given): the Potency entry in experiment [1], in experiment [2], in experiment [3], in experiment [4], in experiment [5] and in experiment [6] was “inactive” each time.

As to `C[C@@H](NC(=O)c1ccc(C#Cc2cccc(F)c2)cn1)C(C)(C)O`, the Potency entry in experiment [1], in experiment [2], in experiment [3], in experiment [4], in experiment [5] and in experiment [6] was “inactive” in each case.

Turning to `Cc1cc(C)c(-n2cc(C)c3c(Cl)nc(C)nc32)c(C)c1`, the Potency entry in experiment [1], in experiment [2], in experiment [3], in experiment [4], in experiment [5] and in experiment [6] was “inactive” throughout.

Regarding `C=CCCN1CCC2(CC1)CN(C(=O)c1c(F)cccc1F)c1ccc(Cl)cc12`, the Potency result in experiment [1], in experiment [2], in experiment [3], in experiment [4], in experiment [5] and in experiment [6] was “inactive” each time.

Take `C=C(COC(=O)C(O)C(O)CN)C12OC1C1(C)C(=CC2=O)C(O)C(O)CC1C` (stereo not given): the Potency entry in experiment [1], in experiment [2], in experiment [3], in experiment [4], in experiment [5] and in experiment [6] was “inactive” in each case.

Take `CN1c2c(nc(N)[nH]c2=O)NC[C@@H]1CNc1ccc(C(=O)N[C@@H](CCC(=O)O)C(=O)O)cc1`: the Potency entry in experiment [1], in experiment [3], in experiment [4], in experiment [5] and in experiment [6] was “inactive” in each case. Also, the Potency entry in experiment [2] is “inactive and 1.24 µM (active)”.

Turning to `CCC(C)c1ccc(NC(=O)Cn2cnc3c2c(=O)n(C)c(=O)n3C)cc1` (stereo not given), the Potency entry in experiment [1], in experiment [2], in experiment [3], in experiment [4], in experiment [5] and in experiment [6] was “inactive” each time.
